# G9a block – blocks human histone lysine methyltransferase G9a; actives 8.8% (n = 350,000); Potency, µM (top dose mostly 102 µM), inactives show at the top dose activity, negative = inhibition, most hits filed as inhibitors; AID 504332; G9a H3K9 monomethylation, AlphaScreen, 2 h; Q96KQ7; further: on the % scale 0 is the no-effect control and ±100 the full control effect; nearly all actives have a fitted effect of over 75% in size
# Target sequence (Q96KQ7 913-1193 limits assumed): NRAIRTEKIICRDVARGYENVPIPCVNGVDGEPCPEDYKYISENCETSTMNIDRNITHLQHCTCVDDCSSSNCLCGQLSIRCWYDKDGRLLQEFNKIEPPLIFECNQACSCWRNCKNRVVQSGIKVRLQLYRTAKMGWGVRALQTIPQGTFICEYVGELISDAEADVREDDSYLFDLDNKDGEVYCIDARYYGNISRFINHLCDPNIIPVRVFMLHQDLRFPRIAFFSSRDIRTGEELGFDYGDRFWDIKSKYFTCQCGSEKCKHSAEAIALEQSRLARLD
#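 Using a bead-based AlphaScreen, monomethylated H3K9 product from 2 h room-temperature reactions (G9a 20 nM, peptide 500 nM, SAM 20 uM) was detected with 0.5 ug/mL rabbit anti-H3K9me1 antibody.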
# BAZ2B block – BAZ2B (human) inhibition. AlphaScreen BAZ2B-H3K14Ac peptide displacement. Potency, µM (titrated, usually from 114 µM), for inactives: at the top dose activity change, negative = inhibition, hits mostly inhibitors. actives 4.4% (n = 360,000); further: on the % scale 0 is the no-effect control and ±100 the full control effect; nearly all actives have a fitted effect of over 60% in size
#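 Inhibition is scored as reduced AlphaScreen emission. The BAZ2B/b-H3(5-23)K14Ac complex (50 nM each) in PBS pH 7.4, 0.01% Tween-20 meets compound (up to 110 uM) for 30 min at RT before bead addition.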
# JMJD2A Tudor – JMJD2A Tudor domain (human) inhibition; O75164; AlphaScreen JMJD2A-Tudor / H3K4me3 peptide binding; Potency, µM (top dose mostly 114 µM), for inactives: top-dose activity change, negative = inhibition, most hits filed as inhibitors; actives 4.4% (n = 390,000); further: on the % scale 0 is the no-effect control and ±100 the full control effect; nearly all actives have a fitted effect of over 50% in size
# L3MBTL1 block – blocks human L3MBTL1. Potency, µM (titrated, usually from 57.1 µM), for the others: at the highest dose activity, negative = inhibition, actives largely listed as inhibitors. AlphaScreen L3MBTL1–H3K9me1 peptide binding. actives 0.66% (n = 230,000); further: on the % scale 0 is the no-effect control and ±100 the full control effect; nearly all actives have a fitted effect of over 60% in size
#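 First, the protein-peptide complex forms for 30 min at room temperature (L3MBTL1 50 nM, biotinylated H3K9me1 peptide 75 nM). Next, compounds are pin-transferred and incubated 30 min. Finally, AlphaScreen beads are added and read after 30 min.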
# HP1b chromo inh – blocks HP1-beta chromodomain binding to methylated histone tails; AlphaScreen HP1-beta / biotin-H3K9me3 peptide binding; Potency, µM (highest dose often 114 µM), without a hit: at the highest dose activity change, negative = inhibition, usual class: inhibitors; actives 0.56% (n = 390,000); further: nearly all actives have a fitted effect of over 70% in size
# Target sequence (P83916 whole entry, looked up): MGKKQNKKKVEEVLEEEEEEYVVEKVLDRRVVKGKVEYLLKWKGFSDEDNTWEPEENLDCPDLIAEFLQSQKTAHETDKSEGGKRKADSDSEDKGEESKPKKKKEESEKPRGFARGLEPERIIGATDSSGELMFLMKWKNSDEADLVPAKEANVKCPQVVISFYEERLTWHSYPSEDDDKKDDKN
#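 AlphaScreen: HP1-beta (50 nM) preformed 30 min with biotin-H3(1-18)K9me3 peptide (50 nM) in PBS pH 7.4, 0.01% Tween-20. Compound added for 30 min at RT, then streptavidin donor/nickel chelate acceptor beads (10 ug/mL) for 30 min.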
# GLS inh – glutaminase GLS (human) inhibition; O94925; GLS enzymatic activity, qHTS titration; Potency, µM (series often up to 45.5 µM), without a hit: at the top dose activity change, negative = inhibition, usual class: inhibitors; actives 0.21% (n = 410,000); AID 624170; further: on the % scale 0 is the no-effect control and ±100 the full control effect
#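 Enzyme dispensed in phosphate buffer (45 mM, pH 8.2, 0.02% Tween-20), compounds pinned in, then 1 mM L-glutamine solution and the glutamate oxidase–HRP–Amplex Red mix added; fluorescence read immediately and again after 30 min at room temperature.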
# * hit, by the source's call; ? = inconclusive; . = no result shown; [ ] = dose if it differs, or a comment. Hits are enriched below; roughly 10% of the tested compounds scored in any of these assays. The call rests on the fitted dose curve; in most records, active means well fitted curve in the direction sought with a large enough effect; inconclusive means small, poorly fitted or top-dose-only effect, or another doubt; inactive means no such curve, though single readings can be large; an effect the other way counts as inactive or inconclusive. Potency means the concentration at half of the fitted maximal effect.
SMILES,G9a block,BAZ2B block,JMJD2A Tudor,L3MBTL1 block,HP1b chromo inh,GLS inh
COc1ccc(NS(=O)(=O)c2ccc(NC(=S)NC(=O)c3ccc(Br)cc3)cc2)nn1,18µM*,?,?,-9%,-33%,28%
COc1ccc(CCNCCC(=O)Nc2c(C)cc(C)cc2C)cc1OC,5%[59 µM],-6%,-21%,6%,17%,23%
C#CCOCCOCCOCCNc1nc(N2CCN(C(=O)[C@H](CCC(=O)O)n3cc(C(N)CC(C)C)nn3)CC2)nc(N2CCN(C(=O)[C@H](Cc3ccc(O)cc3)n3cc(C(N)[C@H](C)CC)nn3)CC2)n1 (stereo not given in full),-140%[59 µM],32µM*,.,-16%,.,.
COc1ccccc1C1CCN(Cc2ccccc2Cl)CC1,-8%,8%,14%,.,31%,2%
CN(C)c1ccc(O)c2c1C[C@H]1C[C@H]3[C@@H](N(C)C)C(=O)C(C(N)=O)=C(O)[C@]3(O)C(=O)C1=C2O,8.9µM*,.,.,.,.,.
Nc1cc(N)nc(SCc2cc([N+](=O)[O-])cc3c2OCOC3)n1,71µM*,1%,-2%[11.4 µM],-2%,36%,2%
CCOc1ccc(NC(=O)CSc2nnc(CC)c(CC)n2)cc1,-7%[59 µM],-5%,-9%,.,20%,6%
O=C(COC(=O)C12CC3CC(CC(Cl)(C3)C1)C2)NCc1ccco1,.,.,-22%,.,19%,.
COc1ccccc1C(c1nnnn1Cc1ccccc1)N1CCN(C2CCCC2)CC1 (stereo not given),?,-33%,2%[11.4 µM],-4%,5%,-10%
COc1ccc(NC(=O)CSc2c(C(C)C)cnc3c2c(=O)n(C)c(=O)n3C)c(OC)c1,-44%[59 µM],0%,-5%,.,26%[57 µM],2%
COc1cc(C(=S)N(C)C)ccc1O,6.3µM*,-2%,-18%[11.4 µM],2%,?,15%
O=C1c2ccccc2C(=O)N1CCc1ccccc1,.,.,56µM*,.,?,-15%
Cc1ccc(NC(=O)CSc2ccc3nnc(-c4ccccn4)n3n2)cc1,45%,4%,-27%,.,48%,-9%
CC(C)c1ccc(/C=N/N2CCN(c3ccccn3)CC2)cc1,?,-23%,-28%,-11%,6%,11%
CC1=CC(c2ccccc2)n2nc(NC(=O)CCC(=O)O)nc2N1 (stereo not given),?,?,?,-9%,-14%,-14%
CCN(CC)CCCOc1ccc(C)cc1Br,20µM*,79µM*,14µM*,.,?,13%
COc1ccccc1N1CCN(S(=O)(=O)c2c(C(=O)N3CCOCC3)c(C)n(C)c2C)CC1,-3%[59 µM],-22%,16µM*,.,-23%,-14%
O=[N+]([O-])c1cc(/C=N/O)ccc1Sc1ccccc1,?,50µM*,56µM*,.,-40%,11%
COc1cc(C(=O)Oc2cccc(C(=S)N3CCOCC3)c2)cc(OC)c1OC,22µM*,?,-28%,.,-14%,10%
CCOc1ccc2oc(C(=O)NCC(c3ccco3)N(C)C)c(C)c2c1 (stereo not given),?,-20%,-19%,-8%,9%,1%
CCOC(=O)c1ccc(NC2=CC(c3ccc(F)cc3)N(c3ccc(C(=O)OCC)cc3)C2=O)cc1 (stereo not given),-8%[59 µM],-14%,-17%,.,-2%,-11%
Cc1coc2cc3oc(=O)c4c(c3cc12)CCC4,-9%[12.7 µM],8%,.,.,.,.
NC(Cc1cc(I)c(Oc2cc(I)c(O)c(I)c2)c(I)c1)C(=O)O (stereo not given),-38%[2.33 µM],.,.,.,.,.
CN1CCCN(Cc2cccc3ccccc23)CC1,.,56µM*,25µM*,-7%,?,19%

# Screening data (PubChem BioAssay)
